Assay results from PubChem BioAssay (NCI).
Compounds without any hit were thinned out: in the full panel of roughly 79,000, 15% have a hit. Active and inactive are the calls of the source. No stated cut-off is given here; in the data, active means growth inhibition above about 70%; inactive means the rest.

Assays:
[1] = NCI Yeast Anticancer Drug Screen. Data for the rad52 strain (AID 147);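 further: 0% = growth of vehicle-treated control cultures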; conditions: S. cerevisiae rad52 mutant growth inhibition, stronger effect = higher value
Method in brief: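 Compounds are applied to a genetically defined yeast strain lacking normal DNA damage repair, and inhibition of growth is expressed relative to cultures given vehicle only.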

[2] = NCI Yeast Anticancer Drug Screen. Data for the wt1 strain (AID 149);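 further: 0% = growth of vehicle-treated wt1 cultures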; conditions: S. cerevisiae wt1 strain (SPY 50644) growth inhibition, stronger effect = higher value
Method in brief: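 Yeast wt1 strain exposed to compounds; growth inhibition measured relative to vehicle-treated controls.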

[3] = NCI Yeast Anticancer Drug Screen. Data for the rad50EPP+ strain (AID 151);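 further: 0% = growth of vehicle-treated control cultures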; conditions: S. cerevisiae rad50 mutant strain, stronger effect = higher value
Method in brief: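 Compounds were applied to the rad50EPP+ yeast strain, which bears a defined DNA repair alteration, and growth inhibition was determined relative to vehicle-treated cultures.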

[4] = NCI Yeast Anticancer Drug Screen. Data for the mgt1 strain (AID 153); conditions: S. cerevisiae mgt1 mutant growth inhibition, stronger effect = higher value
Method in brief: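 Strain: mgt1 yeast, one of a set carrying defined DNA damage repair or cell cycle control alterations. Compound-treated growth compared with vehicle.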

[5] = NCI Yeast Anticancer Drug Screen. Data for the rad50 strain (AID 155);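 further: 0% = growth of vehicle-only cultures of the same strain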; conditions: S. cerevisiae rad50 strain growth inhibition, stronger effect = higher value
Method in brief: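 Yeast carrying a defined DNA repair defect were exposed to test compounds, and growth was compared with vehicle-treated controls to give percent inhibition.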

[6] = NCI Yeast Anticancer Drug Screen. Data for the mec2-1 strain (AID 157); conditions: S. cerevisiae mec2-1 strain, stronger effect = higher value
Method in brief: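 Strain: mec2-1 (DNA repair/cell cycle alteration). Compound exposure, then growth measured; inhibition expressed relative to vehicle.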

[7] = NCI Yeast Anticancer Drug Screen. Data for the rad14 strain (AID 159);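 further: 0% = growth of vehicle-treated control cultures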; conditions: S. cerevisiae rad14 strain growth inhibition, stronger effect = higher value
Method in brief: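 Yeast cells carrying a defined DNA-repair defect were exposed to compounds, and growth inhibition was calculated relative to vehicle-treated control cultures.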

[8] = NCI Yeast Anticancer Drug Screen. Data for the sgs1 mgt1 strain (AID 161);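 further: 0% = growth of cultures given vehicle only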; conditions: S. cerevisiae sgs1 mgt1 strain, stronger effect = higher value
Method in brief: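 Inhibition of yeast growth, normalised to vehicle-treated controls, is reported for a strain bearing genetic alterations in DNA damage repair.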

[9] = NCI Yeast Anticancer Drug Screen. Data for the CLN2oe strain (AID 163);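 further: 0% = growth of vehicle-only control cultures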; conditions: S. cerevisiae CLN2oe strain, stronger effect = higher value
Method in brief: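 Growth of a genetically modified yeast strain is measured after compound exposure and compared with cultures given vehicle alone.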

[10] = NCI Yeast Anticancer Drug Screen. Data for the cln2 rad14 strain (AID 165);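 further: 0% = growth equal to vehicle treated cultures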; conditions: S. cerevisiae cln2 rad14 strain, stronger effect = higher value
Method in brief: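 Compounds are applied to the cln2 rad14 yeast strain, and growth is then compared with that of vehicle-treated cultures to give inhibition.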

[11] = NCI Yeast Anticancer Drug Screen. Data for the bub3 strain (AID 167); conditions: S. cerevisiae bub3 mutant strain, stronger effect = higher value
Method in brief: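 Compounds were applied to a genetically altered yeast strain carrying a cell-cycle control defect. Growth inhibition was scored against vehicle-treated controls.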

[12] = NCI Yeast Anticancer Drug Screen. Data for the wt2 strain (AID 169);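 further: 0% = growth of vehicle-treated yeast cultures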; conditions: S. cerevisiae wt2 strain growth inhibition, stronger effect = higher value
Method in brief: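 This strain belongs to a panel of yeast strains with defined genetic alterations in DNA damage repair or cell cycle control. Compounds are applied, and growth inhibition is measured against vehicle-treated cultures.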

[13] = NCI Yeast Anticancer Drug Screen. Data for the mlh1 strain (AID 171);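 further: 0% = growth of vehicle-treated control cultures of the same strain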; conditions: S. cerevisiae mlh1 strain growth inhibition, stronger effect = higher value
Method in brief: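 Growth of the mutant yeast strain after compound exposure, expressed as inhibition relative to vehicle-only controls.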

[14] = NCI Yeast Anticancer Drug Screen. Data for the sgs1 strain (AID 173);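 further: 0% = growth of vehicle-only control cultures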; conditions: S. cerevisiae sgs1 mutant, stronger effect = higher value
Method in brief: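 Growth of a yeast strain bearing a defined genetic alteration is measured after compound treatment. Inhibition is expressed relative to vehicle-only controls.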

[15] = NCI Yeast Anticancer Drug Screen. Data for the mlh1 rad18 strain (AID 175); conditions: S. cerevisiae mlh1 rad18 strain growth inhibition, stronger effect = higher value
Method in brief: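 Read-out is yeast growth inhibition, calculated against vehicle-only controls. The compound was applied to a strain engineered with DNA damage repair alterations.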

[16] = NCI Yeast Anticancer Drug Screen. Data for the rad18 strain (AID 177); conditions: S. cerevisiae rad18 mutant growth inhibition, stronger effect = higher value
Method in brief: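 Growth of the mutant yeast strain after compound exposure, normalised to vehicle-only cultures.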

[17] = at 5.0 µM (retest, dose inferred, filed as 0.5)
[18] = at 50.0 µM (retest, dose inferred, filed as 5.0)

Measured: growth inhibition

O=C1SS(=O)c2ccccc21 (stereo unspecified)
inactive: [1]; at 1.2 µM 11% | [1]; at 3.7 µM 6% | [1]; at 11.0 µM 8% | [1]; at 33.0 µM 25% | [2]; at 1.2 µM -5% | [2]; at 3.7 µM -2% | [2]; at 11.0 µM 12% | [2]; at 33.0 µM -5% | [2]; at 100.0 µM 67% | [3]; at 1.2 µM 7% | [3]; at 3.7 µM 5% | [3]; at 11.0 µM 7% | [3]; at 33.0 µM 23% | [3]; at 100.0 µM 65% | [4]; at 1.2 µM 9% | [4]; at 3.7 µM 12% | [4]; at 11.0 µM 12% | [4]; at 33.0 µM 42% | [5]; at 1.2 µM 5% | [5]; at 3.7 µM 0% | [5]; [17] 32% | [5]; at 11.0 µM 2% | [5]; at 33.0 µM 26% | [5]; at 50.0 µM 34.1% | [6]; at 1.2 µM 5% | [6]; at 3.7 µM 18% | [6]; [17] 27% | [6]; at 11.0 µM -3% | [6]; at 33.0 µM 13% | [6]; at 50.0 µM 44.1% | [7]; at 1.2 µM -11% | [7]; at 3.7 µM -3% | [7]; at 11.0 µM -17% | [7]; at 33.0 µM -4% | [7]; at 100.0 µM 61% | [8]; [17] 34% | [8]; at 50.0 µM 50% | [9]; at 1.2 µM 7% | [9]; at 3.7 µM 13% | [9]; at 11.0 µM 17% | [9]; at 33.0 µM 24% | [9]; at 100.0 µM 57% | [10]; [17] 11% | [10]; [18] 38% | [10]; at 50.0 µM 5.75% | [11]; at 1.2 µM -5% | [11]; at 3.7 µM 2% | [11]; [17] 24% | [11]; at 11.0 µM -5% | [11]; at 33.0 µM 0% | [11]; at 50.0 µM 40.3% | [12]; at 1.2 µM 7% | [12]; at 3.7 µM 8% | [12]; at 11.0 µM 8% | [12]; at 33.0 µM 17% | [12]; at 100.0 µM 66% | [13]; at 1.2 µM 6% | [13]; at 3.7 µM 20% | [13]; at 11.0 µM 17% | [13]; at 33.0 µM 24% | [13]; at 100.0 µM 68% | [14]; at 1.2 µM -7% | [14]; at 3.7 µM 5% | [14]; at 11.0 µM 8% | [14]; at 33.0 µM 21% | [14]; at 100.0 µM 39% | [15]; [17] 57% | [15]; at 50.0 µM 0% | [16]; at 1.2 µM 13% | [16]; at 3.7 µM 15% | [16]; at 11.0 µM 15% | [16]; at 33.0 µM 39%
active: [1]; at 100.0 µM 76% | [4]; at 100.0 µM 83% | [5]; [18] 89% | [5]; at 100.0 µM 79% | [6]; [18] 99% | [6]; at 100.0 µM 83% | [8]; [18] 85% | [11]; [18] 96% | [11]; at 100.0 µM 89% | [15]; [18] 95% | [16]; at 100.0 µM 90%

NC(CCCCCCCCCCCCC(N)C(=O)c1ccccc1)C(=O)c1ccccc1 (stereo unspecified)
inactive: [1]; at 1.2 µM -3% | [1]; at 3.7 µM -4% | [2]; at 1.2 µM -4% | [2]; at 3.7 µM -12% | [3]; at 1.2 µM -2% | [3]; at 3.7 µM -1% | [3]; at 11.0 µM -2% | [3]; at 33.0 µM -1% | [3]; at 100.0 µM -3% | [4]; at 1.2 µM -5% | [4]; at 3.7 µM -9% | [4]; at 11.0 µM 17% | [4]; at 33.0 µM 39% | [5]; at 1.2 µM -3% | [5]; at 3.7 µM -6% | [5]; [17] -9% | [5]; at 50.0 µM -5.55% | [6]; at 1.2 µM -6% | [6]; at 3.7 µM -15% | [6]; [17] -15% | [6]; at 11.0 µM 43% | [6]; at 33.0 µM 61% | [6]; at 50.0 µM -9.95% | [7]; at 1.2 µM -6% | [7]; at 3.7 µM -12% | [7]; at 11.0 µM 38% | [7]; at 33.0 µM 62% | [8]; [17] -10% | [8]; at 50.0 µM -12.2% | [9]; at 1.2 µM -9% | [9]; at 3.7 µM -20% | [9]; at 11.0 µM 52% | [10]; [17] -26% | [10]; at 50.0 µM -32.3% | [11]; at 1.2 µM -3% | [11]; at 3.7 µM 0% | [11]; [17] 4% | [11]; at 50.0 µM -2.55% | [12]; at 1.2 µM -4% | [12]; at 3.7 µM -8% | [13]; at 1.2 µM -4% | [13]; at 3.7 µM -10% | [13]; at 11.0 µM 59% | [14]; at 1.2 µM -5% | [14]; at 3.7 µM -7% | [15]; [17] -8% | [15]; [18] -13% | [15]; at 50.0 µM -10.4% | [16]; at 1.2 µM -6% | [16]; at 3.7 µM -9% | [16]; at 11.0 µM 41%
active: [1]; at 11.0 µM 88% | [1]; at 33.0 µM 92% | [1]; at 100.0 µM 96% | [2]; at 11.0 µM 75% | [2]; at 33.0 µM 95% | [2]; at 100.0 µM 95% | [4]; at 100.0 µM 94% | [5]; at 11.0 µM 81% | [5]; at 33.0 µM 85% | [5]; [18] 88% | [5]; at 100.0 µM 93% | [6]; [18] 92% | [6]; at 100.0 µM 91% | [7]; at 100.0 µM 96% | [8]; [18] 94% | [9]; at 33.0 µM 91% | [9]; at 100.0 µM 95% | [10]; [18] 92% | [11]; at 11.0 µM 74% | [11]; at 33.0 µM 95% | [11]; [18] 94% | [11]; at 100.0 µM 91% | [12]; at 11.0 µM 83% | [12]; at 33.0 µM 96% | [12]; at 100.0 µM 96% | [13]; at 33.0 µM 94% | [13]; at 100.0 µM 93% | [14]; at 11.0 µM 82% | [14]; at 33.0 µM 96% | [14]; at 100.0 µM 95% | [16]; at 33.0 µM 96% | [16]; at 100.0 µM 96%
